According to PubChem BioAssay AID588591 (National Center for Advancing Translational Sciences (NCATS), 2011):
Where “and” joins values, the source holds several entries; their conditions need not be identical. Equal values may be shown once. Screen size: about 390,000 compounds; about 4,700 (1.2%) were called active. About 4% were inconclusive and are not listed. What follows is part of a selection rich in actives, with near analogues and random picks from the rest. Unmarked numbers belong to inactive results. The call rests on the fitted dose curve; in most records, active means well fitted inhibition curve with a large enough effect; inconclusive means small, poorly fitted or top-dose-only effect, or another doubt; inactive means no such curve, though single readings can be large or run the other way.

target: DNA polymerase eta (Homo sapiens) (UniProt Q9Y253); test: qHTS for Inhibitors of Polymerase Eta; conditions: recombinant Pol eta, fluorescent DNA replication assay; series mostly up to 114 µM; activity change, negative = inhibition: at the top concentration
Summary of the method: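 Pol eta (10 nM) was preincubated with compounds for 15 min at room temperature, after which fluorescent replication substrate (50 nM final) was added to start the reaction. Fluorescence was read kinetically at 0 and 10 min.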
On the % scale 0 is the no-effect control and ±100 the full control effect; potency means the concentration at half of the fitted maximal effect.

DNA polymerase eta (Homo sapiens), sequence (Q9Y253 whole entry, looked up): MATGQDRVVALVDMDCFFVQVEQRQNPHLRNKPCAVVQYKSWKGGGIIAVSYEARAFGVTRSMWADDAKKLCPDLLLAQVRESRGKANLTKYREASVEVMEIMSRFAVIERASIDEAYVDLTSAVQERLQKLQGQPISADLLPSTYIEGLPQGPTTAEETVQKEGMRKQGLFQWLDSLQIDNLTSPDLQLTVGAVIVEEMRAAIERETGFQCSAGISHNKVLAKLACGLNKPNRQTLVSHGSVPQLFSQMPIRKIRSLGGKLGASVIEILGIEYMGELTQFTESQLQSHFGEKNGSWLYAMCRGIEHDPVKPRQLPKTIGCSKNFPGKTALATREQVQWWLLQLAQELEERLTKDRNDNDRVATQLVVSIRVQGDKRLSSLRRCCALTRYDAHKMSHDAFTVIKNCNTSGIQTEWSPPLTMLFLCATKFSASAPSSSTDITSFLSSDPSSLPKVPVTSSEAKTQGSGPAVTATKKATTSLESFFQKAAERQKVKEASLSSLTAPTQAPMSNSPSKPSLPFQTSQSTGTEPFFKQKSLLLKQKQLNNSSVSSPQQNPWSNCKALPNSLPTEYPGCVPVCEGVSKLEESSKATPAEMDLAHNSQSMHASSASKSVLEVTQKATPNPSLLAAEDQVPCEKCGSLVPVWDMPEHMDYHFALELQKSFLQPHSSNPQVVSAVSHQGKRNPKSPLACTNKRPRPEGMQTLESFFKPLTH

Row | SMILES | activity change, negative = inhibition | Potency
1 | Fc1ccc(Nc2nc(SCc3ccccc3Cl)nc3ccccc23)cc1 | -14.4% | 
2 | Cc1c(C(=O)N2CCCC2)oc2c1-c1nn(CC(=O)NCc3ccc(OC(C)C)cc3)cc1CC2 | -18.6% | 
3 | O=C(O)c1ccc2c(=O)n3c(nc2c1)/C(=C/c1ccc(OC(F)F)cc1OC(F)F)CC3 | -17.6% | 
4 | Cc1cc(C)cc(NS(=O)(=O)c2ccc(-c3cc(C)no3)s2)c1 | 5.56% | 
5 | O=c1cc(-c2ccccc2)[nH]c2nc(Cl)ccc12 | -5.32% [at 57.1 µM] | 
6 | Cc1ccc(-n2c(=O)c3cccnc3n2CC(=O)Nc2ccccc2C(F)(F)F)cc1C | -2.51% | 
7 | CN1CCN(Cc2nc3cc(NC(=O)COc4ccc([N+](=O)[O-])cc4)ccc3n2C)CC1 | -2.43% | 
8 | COc1ccccc1-n1c(SCC(=O)O)nc2sc3c(c2c1=O)CCC3 | -12.3% | 
9 | COc1ccc(S(=O)(=O)NCCSc2nnnn2-c2ccccc2)cc1 | -11% | 
10 | Cc1ccc(NC(=O)CSc2nnc3[nH]c(=O)cc(C)n23)cc1Cl | 16.8% | 
11 | CCOc1ccccc1NC(=O)COc1ccc(S(=O)(=O)N2CCCC2)cc1 | -8.27% | 
12 | Cc1cc(C)c2nc(-c3ccco3)cc(C(=O)O)c2c1 |  | 22.4 µM (active)
13 | Cc1ccc(Cc2cncc(O)c2)cc1S(=O)(=O)O |  | 25.1 µM (active)
14 | COc1ccc(C(=O)Nc2cccc(C(=O)OCc3cc(=O)n4c5c(sc4n3)CCCC5)c2)cc1 | -3.82% | 
15 | CSc1ccc(CCNC(=O)c2cnn(-c3ccccc3)c2-n2cccc2)cc1 | -21.5% | 
16 | Cc1cccc(NC(=O)CSc2nc3c(c(=O)[nH]2)CCCC3)c1C | 1.98% | 
17 | COCCn1c(SCC(=O)N2CCCCCC2)nc2c(c1=O)SCC2 | -10.1% | 
18 | CCOc1ccc(N(CC)S(=O)(=O)N2CCCC(C(=O)NCc3ccc(Cl)cc3)C2)cc1 (stereo not drawn) | -12.2% | 
19 | Cc1c(C)n(Cc2ccc(Cl)cc2)c2ccc(C(=O)N3CCN(c4ccccc4F)CC3)cc12 | 0.854% | 
20 | O=c1cc(CSc2ncn[nH]2)[nH]c2ccc(F)cc12 | -5.87% | 
21 | COc1ccc2c(c1)Cc1sc(NC(=O)c3ccccc3Br)nc1-2 | -17.5% | 
22 | CCCCSc1ncnc2c1sc1nc(N3CCOCC3)c3c(c12)CCCC3 | -16% | 
23 | COc1ccc(NC(=O)c2ccco2)cc1NC(=O)COc1ccc(C)c(C)c1 |  | 89.1 µM (active)
24 | CN(Cc1ccccc1)S(=O)(=O)c1ccc(F)c(C(=O)Nc2cccc(Cl)c2Cl)c1 | 5.44% | 
25 | COc1ccc(CNC(=O)CCC(=O)Nc2nnc(C(C)C)s2)cc1 | -6.93% | 

Row | SMILES | activity change, negative = inhibition | Potency
26 | CCOC(=O)C1C(=O)C=C(c2ccc(OC)cc2)CC1c1ccco1 (stereo not drawn) | -5.95% | 
27 | CCc1cccc(NC(=O)c2cnc(N3CCOCC3)c3ccccc23)c1 | -24.7% | 
28 | Oc1c(Cl)cc(Cl)c(Cl)c1Cc1c(O)c(Cl)cc(Cl)c1Cl |  | 44.7 µM (active)
29 | COC(=O)c1c(NC(=O)c2ccc(Cl)c(Cl)c2)sc2c1CCCC2 | -18.5% | 
30 | CN(Cc1ccccc1)C(=O)c1cn(C)c2ccc(S(=O)(=O)N3CCCCC3)cc2c1=O | -6.85% | 
31 | CC(C)(C)C(=O)OCc1nc(-c2ccc(O)c(O)c2)cs1 |  | 14.1 µM (active)
32 | O=C(COC(=O)CSc1ccccc1)Nc1ccc(F)cc1F | -9.37% | 
33 | O=C(O)c1ccc(COc2c(F)c(F)cc(F)c2F)o1 |  | 44.7 µM (active)
34 | CCOC(=O)c1c(NC(=O)CSc2nnc(CN3CCOCC3)n2C)sc2c1CCCC2 | -21.9% | 
35 | CCOC(=O)CSC1=Nc2ccccc2C2=NC(CCC(=O)NCc3ccc(F)cc3)C(=O)N12 (stereo not drawn) | 3.45% | 
36 | CCCN1C(=O)C(O)(CC(=O)c2ccc(CC)cc2)c2cc(Br)ccc21 (stereo not drawn) | -2.45% | 
37 | O=C(CCNC(=O)c1ccc([N+](=O)[O-])cc1)Nc1ccccc1N1CCOCC1 | -11% | 
38 | COc1ccc(CCNS(=O)(=O)c2cc(-c3cc(C)no3)ccc2C)cc1OC | -9.95% | 
39 | Cc1ccc(C(=O)c2ccc(N3CCN(C)CC3)c([N+](=O)[O-])c2)cc1 | -11.6% | 
40 | CC1(OC(=O)C2CCCC2)C(=O)C=C2C=C(c3ccc(C#N)cc3)OC=C2C1=O (stereo not drawn) |  | 20 µM (active)
41 | O=C(Nc1nnc(S(=O)(=O)N2CCCc3ccccc32)s1)c1cccc(F)c1 |  | 50.1 µM (active)
42 | COc1ccc(OC)c(-c2nc(C(N)=O)c3c(n2)n(-c2ccc4c(c2)OCO4)c(=O)n3C)c1 | -0.421% | 
43 | Cc1ccccc1CNC(=O)CSc1nnc(C)c2c(C)n(-c3ccccc3)nc12 | -14% | 
44 | Cc1ccc(-n2c(=O)c3cccnc3n2CC(=O)NCc2ccc(F)cc2)cc1C | -22.2% | 
45 | COc1ccccc1CNC(=O)C(=O)NCC(c1cccs1)S(=O)(=O)c1cccs1 (stereo not drawn) | -12.4% | 
46 | CCOC(=O)c1ccc(NC(=O)Cn2c(=O)cc(C)c3c(C)nn(-c4cccc(F)c4)c32)cc1 | -12% | 
47 | O=c1nc2s/c(=C\c3ccco3)c(=O)n2nc1Cc1ccccc1 |  | 17.8 µM (active)
48 | Cn1ccc(=Nc2ccc(NC(=O)c3ccc(N=c4ccn(C)c5ccc([N+](=O)[O-])cc45)cc3)cc2)cc1 |  | 5.62 µM (active)
49 | CC(C)c1ccc(Nc2nnc(SCC(=O)c3nnc(-c4ccccc4)o3)s2)cc1 |  | 15.8 µM (active)
50 | COc1ccccc1N1CCN(CCCNC(=O)c2cnn(-c3ccccc3Cl)c2C2CCN(C(=O)OC(C)(C)C)CC2)CC1 | -19.7% | 

Row | SMILES | activity change, negative = inhibition | Potency
51 | CCCCn1c(=N)c(S(=O)(=O)c2ccccc2)cc2c(=O)n3cccc(C)c3nc21 | -22.5% | 
52 | CCOc1cccc2sc(N3CCN(C(=O)C4CC4)CC3)nc12 | -10.9% | 
53 | Fc1ccccc1Oc1ncnc2c1oc1ccccc12 | -14.1% | 
54 | CCOc1ccc(NC(=O)C(C)N2C(=O)c3ccccc3C2=O)cc1 (stereo not drawn) | -1.82% | 
55 | COc1ccc(CC(=O)Nc2sc(Cc3ccccc3)c(C)c2C(N)=O)cc1 | -6.32% | 
56 | CC(C)CC(=O)NCC(c1ccc2c(c1)OCO2)N1CCN(c2ccc(F)cc2)CC1 (stereo not drawn) | -22.4% | 
57 | O=C(Nc1ccc(F)cc1F)c1ccc2c(=O)n3c(nc2c1)CCCCC3 | 7.2% | 
58 | Cc1ccc(OCC(=O)Nc2ccc(OCc3cc(=O)n4c(C)csc4n3)cc2)cc1C | -20.4% | 
59 | Clc1ccc(CSc2nncn3c2cc2occc23)cc1 | -28.9% | 
60 | CCOc1ccccc1C(=O)Nc1ccc2c(c1)N(C)C(=O)c1ccccc1S2 | -13.7% | 
61 | Cc1cc(C)c2oc(C(=O)Nc3ccc(S(=O)(=O)N4CCCCCC4)cc3)cc(=O)c2c1 | -9.78% | 
62 | COc1ccc(CCNC(=O)CSc2nc(-c3ccc(OC)c(OC)c3)ccc2C#N)cc1 | -16.6% | 
63 | CCc1nnc(NC(=O)CSc2nnc(COc3ccc(C#N)cc3)n2-c2ccccc2)s1 | -0.262% | 
64 | CCOc1ccc(NC(=O)c2ncoc2-c2ccco2)cc1 | -22.9% | 
65 | CC(C)c1ccc(Cn2c(COc3ccccc3)nc3ccccc32)cc1 | -7.81% | 
66 | CSc1nc(-c2ccccc2Cl)nc2c1Cc1c(CO)cnc(C)c1O2 | -2.32% | 
67 | Cc1ccc(C(=O)NCCSc2c(C)[nH]c3ccccc23)cc1C | -23.4% | 
68 | COc1ccc(OCC(=O)Nc2cccc(C(=O)OCc3cc(=O)n4nc(C)sc4n3)c2)cc1 | -20.5% | 
69 | COc1cccc(-c2cc(C(=O)Nc3ccc(C)cc3)[nH]n2)c1 | -20.5% | 
70 | COCCn1c(CCC(=O)Nc2cc(C)ccc2C)nc2cccnc21 | -13.2% | 
71 | Cc1cc(/C=C2/C(=N)N3C(=NC2=O)SN=C3S(C)(=O)=O)c(C)n1-c1ccccc1 |  | 44.7 µM (active)
72 | CCCS(=O)(=O)c1ncc(Cl)c(C(=O)Nc2scc(-c3ccccc3)c2C(=O)OCC)n1 | -15.6% | 
73 | N=C1C(c2nc3ccccc3[nH]2)=C(O)CN1NC(=O)c1c[nH]c2ccccc12 | -8.69% | 
74 | CN(C)C(CNC(=O)CCCOc1ccccc1)c1ccco1 (stereo not drawn) | 1.86% | 
75 | O=C(CSc1nnc(-c2ccncc2)n1-c1ccccc1)Nc1ccc(Cl)c(Cl)c1 | 1.86% | 

Row | SMILES | activity change, negative = inhibition | Potency
76 | COCCNc1ncnc2c1c(-c1ccccc1)cn2-c1ccc(C)c(Cl)c1 | -3.31% | 
77 | CCOC(=O)c1ccc(NC(=O)CCn2cnnn2)cc1 | -12% | 
78 | CCOC(=O)c1c(C)[nH]c(CCC(=O)NCCCN2CCN(c3cc(C)ccc3C)CC2)c1C | -20.8% | 
79 | CC(C)c1ccc2c(c1)c(SC(C)(C)C)c(CC(C)(C)C(=O)O)n2Cc1ccc(Cl)cc1 |  | 35.5 µM (active) and 25.1 µM (active)
80 | Cc1ccc(Cn2c(=O)n(Cc3nc(-c4ccccc4)no3)c(=O)c3cc4c(cc32)OCO4)cc1 | 0.735% | 
81 | Cc1ccc(S(=O)(=O)NCc2nc3nc(C)cc(C)n3n2)cc1 | -23% | 
82 | CCS(=O)(=O)C1=NSC2=NC(=O)/C(=C\c3ccc(OS(=O)(=O)c4ccccc4)cc3)C(=N)N21 |  | 20 µM (active)
83 | COCCCNC(=O)c1c(NC(=O)c2cc(=O)c3cc(C)c(C)cc3o2)sc2c1CCCC2 | 8.47% | 
84 | CCCc1nn2c(=O)cc(COC(=O)c3ccc(NC(=O)C(C)Oc4ccccc4)cc3)nc2s1 (stereo not drawn) | -0.486% | 
85 | O=C(CN1c2ccccc2S(=O)(=O)c2ccccc21)Nc1cccc(C(F)(F)F)c1 | -11.6% | 
86 | N#Cc1ccc(/C=C2\CCn3c2nc2cc(C(=O)O)ccc2c3=O)cc1 | -14.4% | 
87 | Cn1c(=O)sc2cc(NS(=O)(=O)c3ccc(C(C)(C)C)cc3)ccc21 | -13.2% | 
88 | CN(C(=O)COC(=O)c1cc(-c2ccco2)nc2ccccc12)C1CCS(=O)(=O)C1 (stereo not drawn) |  | 6.31 µM (active)
89 | CCC(=O)N1CCc2cc(Br)cc(S(=O)(=O)CCC(=O)N3CCN(c4ccc(F)cc4)CC3)c21 | -12.4% | 
90 | O=C(O)C1CCN(c2ccc([N+](=O)[O-])cc2[N+](=O)[O-])CC1 |  | 25.1 µM (active)
91 | Cc1csc2nc(COc3ccc(NC(=O)COc4ccccc4)cc3)cc(=O)n12 | -12.8% | 
92 | CC(NC(=O)COC(=O)c1ccc(Cl)cc1O)c1ccc(F)cc1 (stereo not drawn) | -13.8% | 
93 | COc1cccc(NC(=O)CSc2cc(=O)n(C)c3ccc(Cl)cc23)c1 | -11.1% | 
94 | CCOC(=O)C1CCCN(C(=O)c2ccc(CS(=O)(=O)c3ccc(Br)cc3)o2)C1 (stereo not drawn) | -7.23% | 
95 | Cc1ccccc1NC(=O)Cn1cc(C(=O)c2cccs2)c2ccccc21 | -17.3% | 
96 | O=C(c1ccc(CS(=O)Cc2ccccc2Cl)o1)N1CCN(c2ccccc2)CC1 (stereo not drawn) | -11% | 
97 | O=C(O)CCn1cc(/C=C/C(=O)c2ccc(Cl)cc2)c(-c2cccc(Br)c2)n1 |  | 56.2 µM (active)
98 | C#CCOCCOCCOCCNc1nc(N2CCN(C(=O)CCCCCCCCCCNC(=O)[C@H]([C@@H](C)CC)n3cc(CCCCN=C(N)N)nn3)CC2)nc(N2CCN(C(=O)CCCCCCCCCCNC(=O)[C@H](CO)n3cc(CCCSC)nn3)CC2)n1 |  | 50.1 µM (active)
